# Values joined by “and” are separate entries in the source; they are usually repeats but may differ in a detail not shown here. Equal entries are not always repeated. Active and inactive are the calls of the source. How the source made its calls: active means hit-call score of the fitted dose curve at least 0.9, where 1 is the maximum; inactive means score below 0.9.
# Tested on: NCBI gene 447152
# Assay: CCTE_GLTED_xIYD: CCTE's Xenopus Iodotyrosine Deiodinase (xIYD) Inhibition Assay, Great Lakes Toxicology and Ecology Division (GLTED) Lab
# Description: CCTE_GLTED_xIYD is a cell-free, single-readout assay that uses Xenopus (frog) iodotyrosine deiodinase (xIYD) enzyme from liver microsomes. Assay is based on iodide release measured by the Sandell-Kolthoff method and is run in 96-well plate format with assay plates run in triplicate (n=3) with measurements taken at 3 hours after chemical dosing. Platewise-normalization was used based on positive control (3-Nitro-L-tyrosine, MNT) and negative/solvent controls (DMSO, NaOH).CCTE_GLTED_xIYD is the assay component measured from the CCTE_GLTED_xIYD assay. It measures substrate involved in regulation of catalytic activity using spectrophotometry. The assay measures the deiodination activity of Xenopus (frog) IYD on the substrate monoiodotyrosine (MIT). After 3h incubation of substrate, enzyme, and test chemical, the components are applied to a 96-well Dowex column. Free iodide is not retained by the column and is separated from interfering assay components. The free iodide is measured by the Sandell-Kolthoff reaction in which the rate of reduction of cerium (Ce+4 to Ce+3) by arsenic (As+3 to As+5) is increased by the presence of iodide. This is observed as the loss of yellow color in the reaction and the quantified by the change in absorbance at 420 nm. The change in reaction rate is proportional to the amount of iodide present.Data from the assay component CCTE_GLTED_xIYD was analyzed at the assay endpoint CCTE_GLTED_xIYD in the positive analysis fitting direction relative to DMSO as the negative control and baseline of activity. Using a type of enzyme reporter, loss-of-signal activity can be used to understand iodotyrosine deiodinase activity. To generalize the intended target to other relatable targets, this assay endpoint is annotated to the 'dehalogenase' intended target family, where the subfamily is 'iodotyrosine deiodinase'.
# Human transthyretin (TTR) assay, developed at Great Lakes Toxicology and Ecology Division (GLTED) within the EPA's Center for Computational Toxicology and Exposure (CCTE), is designed to test the chemicals' ability to displace T4 from the TTR protein. TTR (0.125uM) is incubated in presence of test chemical for 2 hours during which disrupting chemicals displace ANSA from the TTR protein. Results read fluorescence at 380 excitation and 475 emission.
row,SMILES,AC50
1,O=S(=O)(O)C(F)(F)C(F)(F)C(F)(F)C(F)(F)C(F)(F)C(F)(F)C(F)(F)C(F)(F)F,36.4 µM (active) and 27.5 µM (active)
2,O=C(O)C(F)(F)C(F)(F)C(F)(F)C(F)(F)C(F)(F)C(F)(F)C(F)(F)C(F)(F)C(F)(F)F,73.7 µM (active)
3,O=C(O)C(F)(F)C(F)(F)C(F)(F)C(F)(F)C(F)(F)C(F)(F)C(F)(F)C(F)(F)F,39.2 µM (active)
4,NS(=O)(=O)C(F)(F)C(F)(F)C(F)(F)C(F)(F)C(F)(F)C(F)(F)C(F)(F)C(F)(F)F,61.2 µM (active)
5,O=C(O)C(F)(F)C(F)(F)C(F)(F)C(F)(F)C(F)(F)C(F)(F)C(F)(F)C(F)(F)C(F)(F)C(F)(F)F,35.9 µM (active)

# — PubChem BioAssay AID2284323 (EPA ToxCast)
